# Source: PubChem (The Scripps Research Institute Molecular Screening Center)
# PAFAH1B3 inh: PAFAH1B3 enzyme inhibitors, primary screen, biochemical, fluorescence polarization, human | Platelet-activating factor acetylhydrolase IB subunit alpha1 (Homo sapiens), Q15102 | recombinant PAFAH1B3, FP-rhodamine probe | inhibition, % at 3.39 µM | 340,000 compounds, 0.28% hits;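 active = inhibition above the screen-wide average of all tested compounds plus 3 SD, cut at about 25% in these data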;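 note: 0% = enzyme with DMSO only and 100% = wells lacking PAFAH1B3 protein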
# Target sequence (Q15102 whole entry, looked up): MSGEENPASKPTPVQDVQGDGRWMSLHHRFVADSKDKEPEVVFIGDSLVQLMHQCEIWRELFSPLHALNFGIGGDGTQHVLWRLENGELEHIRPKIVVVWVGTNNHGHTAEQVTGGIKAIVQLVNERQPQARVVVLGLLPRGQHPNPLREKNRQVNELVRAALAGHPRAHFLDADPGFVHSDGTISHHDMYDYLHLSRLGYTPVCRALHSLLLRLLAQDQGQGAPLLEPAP
# PME-1 inh: PME-1 inhibitors via competitive probe labeling, primary screen, biochemical, fluorescence polarization, FP-Rh probe, HTS; recombinant PME-1; AID 2130, 2009; inhibition, % at 5.9 µM; 320,000 compounds, 0.53% hits; Protein phosphatase methylesterase 1 (Homo sapiens), Q9Y570;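 active = inhibition above the campaign mean of all compounds plus 3 SD, cut at about 26% in these data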;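 note: competitive labeling of PME-1 active site by serine hydrolase directed probe; 0% = PME-1 with DMSO and 100% = wells lacking PME-1 enzyme; inhibitors block probe labeling so polarization falls and inhibition rises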
# PAFAH1B2 FP inh: PAFAH1B2 enzyme inhibitors, primary screen, biochemical, fluorescence polarization, human | AID 492953, 2010 | Platelet-activating factor acetylhydrolase IB subunit alpha2 (Homo sapiens), P68402 | 340,000 compounds, 1.2% hits | recombinant PAFAH1B2, FP-rhodamine activity probe | inhibition, % at 3.39 µM;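 active = inhibition above the mean of all tested compounds plus 3 SD, cut at about 24% in these data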;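 note: 0% = enzyme with DMSO and 100% = wells lacking PAFAH1B2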
# Target sequence (P68402 whole entry, looked up): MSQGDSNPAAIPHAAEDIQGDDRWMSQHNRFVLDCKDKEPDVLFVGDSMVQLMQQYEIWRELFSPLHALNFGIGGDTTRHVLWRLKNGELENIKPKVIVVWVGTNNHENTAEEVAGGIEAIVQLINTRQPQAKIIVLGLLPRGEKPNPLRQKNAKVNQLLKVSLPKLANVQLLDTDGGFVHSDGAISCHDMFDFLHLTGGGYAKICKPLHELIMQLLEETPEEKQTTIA
# PAFAH2 FP inh: PAFAH2 enzyme inhibitors, primary screen, biochemical, fluorescence polarization, human; Platelet-activating factor acetylhydrolase 2, cytoplasmic (Homo sapiens), Q99487; recombinant PAFAH2, FP-rhodamine activity probe; inhibition, % at 3.39 µM; 340,000 compounds, 0.99% hits; AID 492956, 2010;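 active = inhibition above the mean over all tested compounds plus 3 SD, cut at about 30% in these data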;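 note: inhibitors block probe labeling of enzyme so polarization drops; 0% = enzyme with DMSO and 100% = wells lacking PAFAH2 protein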
# pPAFAH inh: pPAFAH enzyme inhibitors, primary screen, biochemical, fluorescence polarization, human | Platelet-activating factor acetylhydrolase (Homo sapiens), Q13093 | recombinant pPAFAH, FP-rhodamine probe fluorescence polarization | inhibition, % at 3.39 µM | 330,000 compounds, 1.5% hits;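 active = inhibition above the mean inhibition across the screen plus 3 SD, cut at about 25% in these data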;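 note: inhibitors block binding of the rhodamine activity-based probe so polarization drops; 0% = enzyme with DMSO and 100% = wells lacking pPAFAH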
# Fam108B counter: mouse Fam108B serine hydrolase inhibitors, primary screen, counter-screen for RBBP9 inhibitor project, biochemical, fluorescence polarization; inhibition, % at 9.51 µM; recombinant Fam108B, FP-Rh probe fluorescence polarization; 300,000 compounds, 0.33% hits;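 active = inhibition above the screen mean inhibition plus 3 SD, computed separately per campaign, cut at about 18% in these data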;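 note: inhibitors lower polarization as less probe binds the enzyme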
# pPAFAH FP conf: pPAFAH (PLA2G7) enzyme inhibitors, confirmation, biochemical, fluorescence polarization, human | 2,300 compounds, 72% hits | inhibition, % at 3.39 µM | recombinant pPAFAH, FP-Rh probe fluorescence polarization | AID 463230, 2010 | shares compounds with pPAFAH inh;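 active = mean inhibition of the triplicate above the hit cutoff set for the earlier primary screen, cut at about 25% in these data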;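 note: 0% = enzyme with DMSO and 100% = wells lacking pPAFAH enzyme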
# Active calls of the source: *; . = no result shown. Compounds with a hit are over-represented: about 2.9% of the library has one in this group of screens.
SMILES,PAFAH1B3 inh,PME-1 inh,PAFAH1B2 FP inh,PAFAH2 FP inh,pPAFAH inh,Fam108B counter,pPAFAH FP conf
O=C(CNC(c1ccccc1)c1ccccc1)Nc1ccccc1F,-4,2,6,6,47*,2,-4
COc1ccc(NC(=O)c2c(F)cccc2F)cc1S(=O)(=O)Nc1ccc(Br)cc1,-8,-3,0,-12,36*,-5,28*
N#CCc1nn2c3c(cnc2c1C#N)C(=O)CCC3,12,4,3,1,53*,6,4
CCOC(=O)C(Cc1ccccc1)NC(=O)CCc1nnc2ccc(N3CCOCC3)nn12 (stereo not given),4,-2,0,0,2,0,.
CC(=O)c1cccc(-c2ccc3c(=O)[nH]c(Nc4ccccc4)cc3c2)c1,52*,21,13,23,48*,16,28*
Cc1cccc(C)c1N(CC(=O)N(C)Cc1ccccc1)S(C)(=O)=O,4,-2,-2,1,7,3,.
CNc1ccc(Br)cc(C(=O)/C=C/c2cccc(OC)c2)c1=O,11,13,-3,27,36*,3,24
COc1ccc(-c2[nH]ncc2N=Nc2ccccc2)cc1,3,-11,5,2,49*,-3,1
COc1cccc(/C=c2\s/c(=C/C(=O)c3ccc(C)cc3)[nH]c2=O)c1OC,-19,-4,-7,-28,3,-20,.
CCOc1cccc(-c2nnc3sc(COc4ccc(Cl)cc4)nn23)c1,2,0,-3,0,-3,-10,.
CCOc1ccc(NC(=O)CN(C)C(=O)c2ccc(OCC3CCCO3)cc2)cc1OCC (stereo not given),6,-2,1,3,5,3,.
Cc1cnc(C(=O)Nc2ccccc2C(=O)N2CCOCC2)cn1,9,0,7,-3,37*,1,4
CCCCCCCCCCCCN1[C@@H](CC(=O)O)c2cc(F)ccc2S1(=O)=O,-3,2,31*,-2,48*,1,34*
COc1cc2c(ccc3cc(OC)c(OC)c(O)c32)cc1O,23,2,13,15,39*,5,22
Cc1cc(C)c(/C=N/NC(N)=O)c(C)c1/C=N/NC(N)=O,-2,-2,-2,-4,4,2,.
Nc1ccc(N2CCCCC2)c(S(=O)(=O)Nc2ccc(Cl)cc2)c1,0,0,3,-20,8,0,.
O=S(=O)(NCCc1ccccn1)c1ccc(F)c(F)c1,2,5,3,5,11,2,.
O=C(c1ccccc1)c1nn(-c2ccccc2)c2nnc(Cc3ccccc3)c(=O)n12,3,6,-1,27,41*,-4,30*
O=C(CN1C(=O)C2CCCCC2C1=O)Nc1cc([N+](=O)[O-])ccc1F (stereo not given),6,-5,8,-7,3,.,.
CCCCCCC(=O)Nc1nc(C)c(-c2csc(Nc3cc(OC)ccc3OC)n2)s1,18,35*,11,16,47*,11,41*
O=C1CC(c2ccc(O)c(O)c2)Oc2c1ccc(O)c2O (stereo not given),19,-5,12,50*,60*,6,60*
CCC(=O)Nc1ccccc1C(=O)N1CCOCC1,8,0,4,2,6,-3,.
C/C(=N\NC(=O)c1cc2ccccc2cc1O)c1ccc(C)o1,4,-9,10,4,41*,8,5
CCC(=O)OCn1nnc2ccccc2c1=O,-1,2,8,1,-1,-1,.
Cc1cc(/C=C2\SC(=S)NC2=O)c(C)n1-c1ccc(O)cc1,12,-7,12,21,35*,9,45*
SMILES,PAFAH1B3 inh,PME-1 inh,PAFAH1B2 FP inh,PAFAH2 FP inh,pPAFAH inh,Fam108B counter,pPAFAH FP conf
O=C(O)COc1ccc2nsnc2c1Cl,6,1,0,2,-1,5,.
CSc1ccc(COC(=O)c2cc([N+](=O)[O-])ccc2N2CCOCC2)cc1,0,6,8,1,40*,2,42*
NC(=O)Nc1ccc(C(=O)OCC(=O)Nc2sccc2C(N)=O)cc1,7,.,4,29,.,.,.
CCOC(=O)C1CCN(c2cc3c(cc2NC(=O)c2ccccc2Cl)n(C)c(=O)n3C)CC1,1,2,3,2,11,1,.
CC1CCN(C(=O)COC(=O)c2ccc(Br)o2)CC1,3,1,6,7,7,-1,.
CCOC(=O)c1ccc(NC(=S)N2CCCC(C)C2)cc1 (stereo not given),0,2,6,-2,-1,-2,.
COc1cc(/C=N/NC(=O)c2cc(C3CC3)[nH]n2)ccc1O,0,11,4,4,5,3,.
COc1ccc(C2=NOC(C(=O)Nc3cc(C)on3)C2)cc1OC (stereo not given),5,-1,3,-2,-4,10,.
Cc1ccc(Cl)cc1N1CCN(C(=O)Cc2c(C(=O)O)[nH]c3ccc(Cl)cc23)CC1,0,6,5,3,11,-10,.
Nc1ccc(Nc2ccccc2)c(S(=O)(=O)O)c1,9,-5,4,18,60*,9,8
COC(=O)c1cccc(COC(=O)c2cc3ccccc3oc2=O)c1,8,4,8,7,-2,-5,.
N#Cc1c(SCC(=O)Nc2nc3ccccc3s2)sc2c(O)cc(=O)[nH]c12,28*,-8,19,35*,41*,.,31*
S=c1[nH]nc(-c2ccc(Cl)cc2)n1/N=C/C=C/c1ccco1,.,1,.,.,39*,2,13
O=C(Oc1ccc(-c2ccccc2)cc1)N1CCCCC1,3,10,6,0,44*,-1,81*
COc1ccc(OC)c(NC(=O)Cn2cnc3c(cnn3-c3ccccc3)c2=O)c1,0,5,-3,-9,9,1,.
CCC(C)c1ccccc1NC(=O)COC(=O)c1ccc2[nH]c3c(c2c1)CCCC3 (stereo not given),8,19,6,71*,38*,7,29*
